Bioassay records deposited in PubChem BioAssay by several laboratories.
CYP2C19 inh: human CYP2C19 inhibition; P33261; CYP2C19 Supersomes, luciferin-H EGE luminescence, 30 min; inhibition, % at 5 µM; 96,000 compounds, 21% hits; AID 778;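 active means CYP2C19 inhibition above a set limit at 5 µM in the primary screen, cut at about 50% in these data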;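 further: plate controls were negative control wells for no effect and 2.5 mM tranylcypromine positive control for full effect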
Target sequence (P33261 whole entry, looked up): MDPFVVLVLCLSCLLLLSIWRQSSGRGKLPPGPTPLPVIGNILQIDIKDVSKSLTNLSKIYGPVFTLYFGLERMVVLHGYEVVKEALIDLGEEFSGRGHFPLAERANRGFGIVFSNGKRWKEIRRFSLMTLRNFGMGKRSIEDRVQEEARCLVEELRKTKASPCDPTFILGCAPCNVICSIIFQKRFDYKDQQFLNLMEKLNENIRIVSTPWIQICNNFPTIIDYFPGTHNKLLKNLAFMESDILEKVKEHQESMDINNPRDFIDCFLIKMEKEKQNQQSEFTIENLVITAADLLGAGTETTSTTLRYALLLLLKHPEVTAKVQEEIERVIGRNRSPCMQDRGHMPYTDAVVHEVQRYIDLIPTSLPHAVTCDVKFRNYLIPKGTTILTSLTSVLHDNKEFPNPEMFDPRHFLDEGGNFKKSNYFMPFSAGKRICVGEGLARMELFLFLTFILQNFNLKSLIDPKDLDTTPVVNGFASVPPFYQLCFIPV
CYP2C9 act: increases human cytochrome P450 2C9 activity. AID 1024. 96,000 compounds, 1.4% hits. activation factor at 5 µM. recombinant CYP2C9, luciferin-H conversion, luminescence; hits give high values; factor 1 = untreated enzyme, 0 = blocked;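 active means activation factor of 2 or more for CYP2C9 at a 5 µM dose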;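 further: 0 = sulfaphenazole-blocked wells and 1 = vehicle-only wells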
CYP2C19 activ: cytochrome P450 2C19 (human) activation; P33261; recombinant CYP2C19, luciferin-H EGE luminescence; hits give high values; 0 = fully inhibited enzyme, 1 = untreated enzyme; 96,000 tested, under 10 active; AID 1025; activation factor at 5 µM;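 active means activation factor of at least 2 at 5 µM in the primary screen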;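 further: 0 = wells with 2.5 mM tranylcypromine and 1 = vehicle-only wells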
Cav3 T inh: human Cav3.2 channel inhibition, primary screen | O95180 | Cav3.2-expressing cells, Fluo-4 calcium fluorescence FDSS; hits give low values | B-score at 10 µM | 100,000 compounds, 4% hits | AID 449739;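 active means single-dose well whose peak fluorescence ratio is a statistical outlier from its plate by either plate-standardised score or position-corrected B-score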
CYP2C9 inhib: inhibitors of human CYP2C9; CYP2C9 Supersomes, luciferin-H conversion, luminescence; inhibition, % at 5 µM; 96,000 compounds, 20% hits;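 active means blocking of liver enzyme CYP2C9 beyond about 50% at 5 µM, limit read from the data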
* hit, by the source's call; nt = not tested or not shown. In the library only some 27% were active in any assay of this set; here they are far more common.

SMILES	CYP2C19 inh	CYP2C9 act	CYP2C19 activ	Cav3 T inh	CYP2C9 inhib
CCC(CC)COC(=O)C(C#N)c1nc2ccccc2nc1N1CCOCC1 (centres undefined)	56*	0.5	0.4	-1.2	48
Cn1c(CN2CCN(CC#N)CC2)c(C#N)c2ccccc21	48	2.9*	0.5	1	-188
Cn1c(=O)c(=O)n(C)c2cc(S(=O)(=O)N3CCN(Cc4ccccc4)CC3)ccc21	-2	0.5	1	nt	51*
CCOC(=O)c1c(C)nc2sc(C(=O)Nc3ccc(OC)cc3)c(N)c2c1-c1ccc(OC)cc1	81*	0.1	0.2	-4.8*	85*
CCCCCCCCCC(=O)N/N=C/c1ccc(C)s1	77*	0.3	0.2	-0.071	74*
COc1cc(OC)nc(Oc2ccccc2C(=O)Oc2ccc(F)cc2Cl)n1	33	0.6	0.7	-1.5	42
Cc1nc2nc(COc3ccccc3)[nH]n2c(=O)c1Cl	31	0.3	0.7	0.098	75*
O=C(CCSc1nnc(-c2ccco2)o1)Nc1ccccc1	79*	0.7	0.2	0.41	28
CCOCc1cc(C2NC(=O)NC(C)=C2C(=O)OCC)ccc1OC (centres undefined)	9	0.9	0.9	1.2	10
CCCc1cc(C(=O)NNC(=S)NC(C)c2ccccc2)cs1 (centres undefined)	81*	0.6	0.2	-2.8	44
C=CCOC(=O)c1[nH]c2c(c1C)C(=O)CC(c1ccco1)C2 (centres undefined)	96*	0.2	0	-0.91	80*
CC(C)(C)C(=O)/C=C(\N)c1ccncc1	35	0.8	0.7	0.08	19
COC(=O)/C(=C(/F)SCC(C)=O)C(F)(F)F	7	0.3	0.9	-0.29	69*
COC(=O)c1c(NC(=O)C2c3ccccc3Oc3ccccc32)sc(C)c1C	12	0.6	0.9	-1	40
Nc1ccc(-n2nncc2-c2ccc(Cl)cc2)cc1	64*	0.4	0.4	0.68	57*
CCC(Sc1nc(-c2ccccc2)c(C#N)c(=O)[nH]1)C(=O)Nc1nnc(C)s1 (centres undefined)	11	0.3	0.9	0.13	67*
O=C(Nc1nccs1)c1cc2c(s1)CCCCC2	31	0.7	0.7	-4.9	33
O=C(c1ccc2c(c1)OCO2)N1CCC2(CC1)Oc1ccc(Cl)cc1C(=O)C21CC(c2ccc(Cl)cc2)=NO1 (centres undefined)	nt	nt	nt	0.036	nt
O=C(/C=C/Nc1cccc([N+](=O)[O-])c1)c1cccs1	30	0.3	0.7	-0.068	71*
N#CCCN1CCN(C(=S)c2ccc(-c3ccc(Cl)c(Cl)c3)o2)CC1	47	0.4	0.5	-1.1	61*
CC(=O)c1ccc(OCCCC(=O)OCC(=O)N2CCN(c3ccccc3)CC2)cc1	14	0.8	0.9	0.26	16
c1ccc2c(c1)NC(CN1CCOCC1)CO2 (centres undefined)	53*	1.1	0.5	1	-9
CCCCSC1(SCCCC)N=C(N)C2(C#N)C(c3ccccc3)NC(C)=C(C)C12C#N (centres undefined)	57*	0.9	0.4	0.025	15
Cn1c(=O)[nH]c(=O)c2c1nc(N1CCC(Cc3ccccc3)CC1)n2Cc1ccccc1	29	0.8	0.7	-0.79	23
CCCCCCCCn1c(=O)c(C(=O)OCC)c(O)c2ccccc21	42	0.2	0.6	-7.4*	78*
SMILES	CYP2C19 inh	CYP2C9 act	CYP2C19 activ	Cav3 T inh	CYP2C9 inhib
Cc1ccc(C(=O)NCc2cccs2)cc1S(=O)(=O)N1CCCCC1	38	0.4	0.6	-0.78	56*
O=C(C1CCCO1)N1CCN(Cc2c(O)ccc3ccccc23)CC1 (centres undefined)	39	1	0.6	-0.026	1
CC1=C(C#N)C(C(F)(F)F)(C(F)(F)F)N=C(c2ccco2)N1	82*	0.3	0.2	0.18	75*
Cc1ccccc1NC(=O)CC(O)(C(F)(F)F)C(F)(F)F	47	0.7	0.5	0.44	27
O=C(c1sc2ccccc2c1Cl)N(Cc1ccccc1Cl)C1CCS(=O)(=O)C1 (centres undefined)	30	0.2	0.7	-1.7	85*
O=C(NCc1cccs1)C1CCN(S(=O)(=O)N2CCCC2)CC1	-3	1.1	1	-0.27	-7
Cc1ncc(CSc2nnnn2-c2ccccc2)c(N)n1	64*	1.1	0.4	1.4	-13
COc1ccc(OC)c(NS(=O)(=O)Cc2ccccc2)c1	94*	1.4	0.1	nt	-36
COc1ccc(OC)c(NC(=O)CSc2nnc(CNC(=O)COc3ccc(Cl)cc3)o2)c1	61*	1.1	0.4	-3	-10
O=C(O)CSc1nc(-c2ccccc2)nc2c1oc1ccccc12	7	0.1	0.9	-0.97	91*
CCn1c(Cc2ccccc2)nnc1SCC(=O)Nc1ccc(S(N)(=O)=O)cc1	6	0.8	0.9	0.13	18
COc1cccc(N2CCN(c3ncccn3)CC2)c1	12	0.8	0.9	0.11	20
COc1cc(C2C(C(=O)c3cccs3)=C(O)C(=O)N2Cc2ccco2)cc(OC)c1OC (centres undefined)	-2	0.8	1	nt	22
CC1CC(C)CN(C(=O)c2ccc3c(=O)n(Cc4ccc5c(c4)OCO5)c(=S)[nH]c3c2)C1 (centres undefined)	48	0.5	0.5	-4.5	49
COc1cccc(C(=O)COC(=O)C(C)N2C(=O)C3C4C=CC(C4)C3C2=O)c1 (centres undefined)	30	0.7	0.7	-0.65	33
COc1ccccc1OCC(O)CN1CCN(CC(=O)Nc2c(C)cccc2C)CC1 (centres undefined)	nt	nt	nt	1.7	nt
O=C(CSc1ccccc1C(=O)NCCCN1CCCC1=O)NCc1ccco1	-12	1.1	1.1	0.22	-8
COC(=O)c1ccc(C)c(NC(=O)Cn2cnc3ccccc3c2=O)c1	82*	0	0.2	0.02	99*
CN1CCN(C(=O)C2=C[C@H](c3ccc4c(c3)OCO4)C[C@H](OCCCCO)O2)CC1	nt	nt	nt	1.6	nt
Cc1csc(NC(=O)Cn2cnnn2)n1	-8	1.1	1.1	-0.19	-13
O=c1cc(N2CCc3ccccc3C2)[nH]c(=O)n1-c1ccc(Cl)cc1	7	0.9	0.9	1.7	6
COc1ccc(C(=O)/C=C/Nc2ccc([N+](=O)[O-])cc2C)cc1OC	60*	1	0.4	-0.81	0
Cc1ccc(-c2nnc(SCC(=O)N3CC(C)CC(C)C3)o2)cc1C (centres undefined)	nt	nt	nt	-3.3	nt
COc1ccc(C2=NOC(c3nnc(-c4ccccc4)o3)C2)cc1 (centres undefined)	nt	nt	nt	-0.13	nt
O=C(C1CCC(CNS(=O)(=O)c2cccc3nsnc23)CC1)N1CC=C(c2ccccc2)CC1 (centres undefined)	87*	0.3	0.1	-7.9*	71*
Cn1c(SCC(=O)NCc2ccc3c(c2)OCO3)nnc1-c1cc2ccccc2cc1O	nt	nt	nt	-0.47	nt
